Ba/F3 V617F tox – reduced viability of JAK2V617F-dependent Ba/F3 cells, primary screen, JAK2V617F inhibitor project, cell-based, Ba/F3 EpoR-JAK2V617F, luminescence; ATP luminescence; inhibition, % at 5.6 µM; hit rate 1.1% among 220,000; AID 1446, 2008;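 active = inhibition above the campaign mean plus 3 SD over all tested compounds, cut at about 24% in these data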;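 note: cytokine-independent growth of Ba/F3 cells driven by EpoR plus mutant JAK2; 0% = DMSO-treated cells and 100% = JAK inhibitor I control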
IEC-6 tox – cytotoxicity in IEC-6 intestinal epithelial cells, primary screen, cytotoxicity control for KLF5 inhibitor project, cell-based, luminescence | IEC-6 cytotoxicity, luminescence viability | inhibition, % at 5 µM | hit rate 0.78% among 290,000; in the data active = inhibition above about 22%;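 note: 0% = plate median of test compound wells and 100% = cytotoxic reference compound wells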
GPR7 antag – GPR7 receptor antagonists, primary screen, cell-based, fluorescence, single concentration. Neuropeptides B/W receptor type 1 (Homo sapiens), P48145. GPR7-expressing cells, fluorescence antagonist assay. inhibition, % at 4.4 µM. hit rate 1.1% among 290,000. AID 1861, 2009; in the data active = inhibition above about 16%, passing the limit was not always enough;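 note: cells stimulated with the agonist NPW; 0% = agonist with vehicle and 100% = vehicle without agonist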
Target sequence (P48145 whole entry, looked up): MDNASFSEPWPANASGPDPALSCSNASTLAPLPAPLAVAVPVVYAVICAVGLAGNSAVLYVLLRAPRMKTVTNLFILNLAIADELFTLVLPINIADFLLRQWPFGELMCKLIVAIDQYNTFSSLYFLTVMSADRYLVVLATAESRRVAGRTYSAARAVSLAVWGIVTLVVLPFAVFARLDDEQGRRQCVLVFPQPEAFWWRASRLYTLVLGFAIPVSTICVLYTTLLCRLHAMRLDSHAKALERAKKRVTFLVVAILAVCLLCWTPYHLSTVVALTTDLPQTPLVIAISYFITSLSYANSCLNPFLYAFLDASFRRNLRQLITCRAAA
BaF3 parental – parental Ba/F3 cell viability inhibition, counter-screen for JAK2V617F inhibitor project, murine pro-B, CellTiter-Glo luminescence. CellTiter-Glo ATP luminescence. inhibition, % at 5.6 µM. hit rate 1.1% among 220,000;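 active = inhibition above a per-campaign cutoff, the mean inhibition of all tested compounds plus 3 SD, cut at about 27% in these data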;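 note: 0% = DMSO wells and 100% = JAK Inhibitor I control wells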
KLF5 inhibitor – KLF5 expression inhibitors, primary screen, DLD-1 cells, luminescence. AID 1700, 2009. hit rate 0.23% among 290,000. inhibition, % at 5 µM. DLD-1 KLF5 promoter-luciferase reporter;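 active = inhibition above a per-plate limit of that plate's mean compound inhibition plus 3 SD, cut at about 60% in these data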;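 note: 0% = DMSO wells and 100% = LY294002 at 200 µM; higher means less KLF5 promoter-driven luciferase light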
DNA FID counter – compounds displacing fluorescent DNA intercalator, primary screen, artefact control for HCV NS3 helicase inhibitor project, biochemical, FID fluorescence | DNA fluorescent intercalator displacement | inhibition, % at 7.9 µM | hit rate 0.17% among 290,000; in the data active = inhibition above about 37%;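 note: 0% = vehicle and 100% = reference compound; higher means more ethidium bromide displaced from hairpin DNA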
An asterisk follows results filed as active; / = no result shown. A selection: hits, their analogues and other compounds. The true share with any hit is near 2.6%.

SMILES | Ba/F3 V617F tox | IEC-6 tox | GPR7 antag | BaF3 parental | KLF5 inhibitor | DNA FID counter
Oc1ccc(CN2CCCCC2)c2cccnc12 | 86.2* | 2.1 | -0.7 | 62.1* | 14.5 | -1.0
O=C(/C=C/c1ccccc1)NNC(=O)c1cccs1 | 23.8* | -3.3 | -3.1 | 40.8* | 2.3 | 0.9
COc1cc(C(=O)NNC(=S)NCc2ccco2)cc(OC)c1OC | 4.3 | 5.4 | -3.3 | 90.3* | -0.3 | -7.4
O=C(NC1CCCCCCC1)c1cc(COc2ccc3ncccc3c2)on1 | 6.7 | 2.3 | -2.8 | 39.1* | -9.4 | -17.0
COc1ccc(NC(=O)CSc2nnnn2C)cc1 | 0.3 | 0.4 | -11.2 | 7.1 | -45.8 | -1.2
Cc1ccc(-c2nc(NC(=O)c3nn(C)cc3[N+](=O)[O-])sc2C)cc1 | 77.2* | 15.8 | -1.3 | 80.9* | 20.4 | -10.5
CCCCOC(=O)Nc1ccc(S(=O)(=O)Nc2cc(C)nc(C)n2)cc1 | -0.6 | 8.5 | 0.8 | -2.1 | -22.4 | -1.9
COc1cccc(NC(=O)Nc2nc(SC)ns2)c1 | / | -2.5 | -4.4 | / | -159.1 | -6.2
Cc1ccc(C(=O)N/C(=C\c2ccc(-c3ccc(Br)cc3)o2)C(=O)NCCCN(C)C)cc1 | 22.5 | 3.7 | 17.2 | 60.2* | -12.4 | 24.7
O=C(NCCc1nc2ccccc2[nH]1)c1cc([N+](=O)[O-])cc([N+](=O)[O-])c1 | -1.4 | 0.6 | -8.8 | 0.4 | -9.8 | 11.3
Cc1oc2c(c(=O)c1C)C(=O)CC(c1ccccc1)C2 (configuration not stated) | -1.6 | 0.6 | -3.2 | 4.9 | -29.6 | -3.0
C#CCOCCOCCOCCNc1nc(N2CCN(C(=O)C(Cc3cc4ccccc4[nH]3)n3cc(C(N)Cc4ccc(O)cc4)nn3)CC2)nc(N2CCN(C(=O)C(Cc3cc4ccccc4[nH]3)n3cc(C(N)Cc4ccc(O)cc4)nn3)CC2)n1 (configuration not stated) | -0.4 | -4.3 | 3.2 | 1.9 | -19.4 | 52.1*
CC1(C)CC(=O)C(C(=S)Nc2ccccc2)=C(NC2CC(C)(C)NC(C)(C)C2)C1 | -3.4 | 1.0 | 0.4 | 1.1 | -21.6 | 18.9
CC(C)NC(=O)c1cc(-c2cccs2)nc2ccccc12 | / | -4.7 | -21.5 | / | -37.2 | -8.4
CN1\C(=C/C=C/C=C/C=[N+](C)C)C(C)(C)c2ccccc21 | 37.9* | -6.9 | 2.1 | 32.9* | -14.2 | -10.0
O=C(NC(NC1CCS(=O)(=O)C1)C(Cl)(Cl)Cl)c1cccc(Cl)c1 (configuration not stated) | 6.7 | 1.9 | 9.1 | 6.4 | 4.3 | -13.6
Cc1ccc(-c2nc(NCCN(C)C)c3ccccc3n2)cc1 | / | 6.5 | -1.0 | / | -16.2 | 70.7*
O=C(Nc1ccc(Cl)c(Cl)c1)Nc1nccs1 | 73.4* | 77.8* | -0.6 | 71.4* | 33.1 | -0.3
O=[N+]([O-])c1cccc(N/N=C/c2cc([N+](=O)[O-])ccc2O)c1 | 1.4 | 2.2 | -0.9 | 2.6 | -25.9 | 4.5
Cc1cccc(N2CC(O)(c3cccs3)[N+]3=C2CCCCC3)c1 (configuration not stated) | 30.2* | -1.1 | 7.8 | 51.6* | -24.8 | 10.1
CCC(C)(C(=O)NC1CCCCC1)N(Cc1ccco1)C(=O)CNC(=O)c1ccccc1 (configuration not stated) | 2.2 | -2.0 | 0.8 | 8.6 | 3.0 | -24.8
N#Cc1c(-c2ccco2)ccn(Cc2ccc(F)cc2)c1=O | -2.3 | -0.3 | -4.6 | 3.9 | 13.5 | -2.0
Oc1ccccc1-c1cc(-c2cccc(F)c2)n[nH]1 | 1.6 | -2.1 | 0.8 | 10.3 | -84.0 | 1.2
C#CCOCCOCCOCCNc1nc(N2CCN(C(=O)[C@H](Cc3cc4ccccc4[nH]3)n3cc([C@@H](N)C(C)CC)nn3)CC2)nc(N2CCN(C(=O)[C@H](Cc3cc4ccccc4[nH]3)n3cc([C@@H](N)Cc4ccc(O)cc4)nn3)CC2)n1 (some centres not stated) | 1.7 | 1.7 | -4.5 | -5.8 | -0.8 | 41.1*
O=C(Nc1ccc2nc3n(c(=O)c2c1)CCCC3)c1ccccc1F | / | 2.6 | 6.9 | / | -54.5 | -9.1
SMILES | Ba/F3 V617F tox | IEC-6 tox | GPR7 antag | BaF3 parental | KLF5 inhibitor | DNA FID counter
Cc1cccn2cc(-c3cc4ccccc4oc3=O)nc12 | -2.3 | 3.4 | -6.3 | 89.8* | -30.7 | -1.5
CC(=O)Nc1ccc(/C=N/Nc2nc3ccccc3[nH]2)cc1 | 6.0 | -1.9 | -6.3 | -0.9 | -6.1 | 10.4
Cc1ccccc1-n1c(C)c(C#N)c(=O)c(-[n+]2ccccc2)c1[S-] | 3.1 | 0.8 | -16.5 | 5.5 | -5.2 | -4.4
Cc1csc2ncc(C(=O)N3c4ccccc4CC3C)c(=O)n12 (configuration not stated) | -1.7 | 4.0 | 3.2 | 38.5* | -24.2 | -8.1
S=C(Nc1ccccc1)N1CCN(Cc2ccccc2)CC1 | 5.3 | 0.4 | -1.8 | 38.8* | 10.4 | -3.4
Cc1ccccc1C1CC(c2ccccc2)Nc2ncnn21 (configuration not stated) | -3.7 | -0.2 | 5.6 | 1.4 | -10.0 | -18.9
Cc1ccc(-c2nc(NC(=O)c3nn(C)cc3[N+](=O)[O-])sc2C)cc1C | 91.9* | 15.3 | -6.1 | 85.2* | 37.5 | -10.5
COc1ccc(C(=O)C(CN2CCOCC2)c2ccccc2)cc1F (configuration not stated) | 92.8* | 5.6 | 35.1* | 49.3* | 26.5 | -3.5
CCOC(=O)c1cc(-c2ccc(OC)cc2)nc2c1c(C)nn2CCC#N | -1.2 | -3.2 | 19.1* | 7.3 | -27.3 | -18.9
COc1ccc(NS(=O)(=O)c2c(C)[nH]c(C)c2C(=O)N2CCCCC2)cc1Cl | / | -1.5 | 6.9 | / | -16.9 | -30.0
Cc1c(C(=O)N2CCCCC2)sc(NC(=O)C2CC2)c1C#N | 2.8 | 0.9 | -7.4 | 5.1 | -6.2 | -13.2
CNC(=O)COC(=O)c1[nH]c(C)c(C(C)=O)c1C | -1.2 | 0.4 | -5.3 | 2.4 | -4.7 | 5.6
Nc1nc2n(n1)C(c1cccc(Cl)c1)CC(c1ccc(F)cc1)N2 (configuration not stated) | 4.1 | -3.1 | 18.6* | 12.8 | -7.7 | -17.6
CCOc1cc(CNCCc2ccc(S(N)(=O)=O)cc2)ccc1OCC(=O)NC(C)(C)C | -4.2 | -2.7 | -6.2 | -1.6 | -34.3 | 7.4
O=c1c2ccccc2n(CC(O)CN2CCCCC2)c2ccccc12 (configuration not stated) | -4.4 | -0.6 | -1.0 | -0.9 | -15.3 | 7.6
CC1=CCC2COC(c3ccc[n+](Cc4ccccc4)c3)C1C2 (configuration not stated) | 46.3* | -1.7 | 3.4 | 66.8* | 5.7 | 4.8
CN(C)CCNc1nc2sc3c(c2c(=O)n1-c1ccccc1)CCCCC3 | 0.1 | -4.7 | -6.1 | 2.8 | -21.2 | 10.2
O=C(O)C1CCCN1c1ncccc1[N+](=O)[O-] (configuration not stated) | 5.3 | 0.2 | 2.5 | 9.4 | -22.8 | -22.7
Cc1ccc(-c2c[n+](CC(=O)c3cccs3)c3n2CCC3)cc1 | 33.2* | 4.8 | -6.2 | 61.7* | 1.2 | 18.8
CC1=CC(C)C2(COC(c3ccc[n+](C)c3)OC2)C(C)C1 (configuration not stated) | 64.9* | 2.6 | 3.9 | 72.2* | -17.1 | 22.0
COC(=O)COc1ccccc1C(N)=O | 0.1 | 8.2 | -13.8 | 0.3 | -11.8 | 2.5
COc1cccc(OC(=O)c2cc3ccccc3oc2=O)c1 | -2.1 | 1.7 | 9.0 | 0.3 | -5.2 | -2.2
